Screens: PubChem BioAssay, National Center for Advancing Translational Sciences (NCATS)
a7 integrin act: activators of alpha7 integrin expression for muscular dystrophy. alpha7betagal myoblasts, beta-gal FDG fluorescence, 48 h. Potency, µM (titrated, usually from 38.3 µM), for the others: at the top dose activation, usual class: activators. hit rate 0.064% among 350,000. AID 624291;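 further: potency means the concentration at half of the fitted maximal effect; 100% = response of the positive control SU9516; nearly all actives have a fitted effect of over 60% in size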
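Alpha7betagal+/- myoblasts (passage 13) were plated 16-24 hr, then exposed to compounds (1:260 dilution of DMSO stock) for 48 hours at 37C. After MPER lysis, β-galactosidase reporter activity was read as FDG fluorescence (ex 480/em 540) after 30 minutes.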
DRD3 antagonist: D3 dopamine receptor (human) antagonism. P35462. D3R cells, DiscoveRx beta-arrestin luminescence, antagonist mode; hits give low values. max response, negative = inhibition, %. hit rate 2.5% among 360,000. AID 652054; in the data active means max response below about -50%; inconclusive means no clear call, values can overlap the other calls; further: on the % scale 0 is the no-effect control and ±100 the full control effect
Target sequence (P35462 whole entry, looked up): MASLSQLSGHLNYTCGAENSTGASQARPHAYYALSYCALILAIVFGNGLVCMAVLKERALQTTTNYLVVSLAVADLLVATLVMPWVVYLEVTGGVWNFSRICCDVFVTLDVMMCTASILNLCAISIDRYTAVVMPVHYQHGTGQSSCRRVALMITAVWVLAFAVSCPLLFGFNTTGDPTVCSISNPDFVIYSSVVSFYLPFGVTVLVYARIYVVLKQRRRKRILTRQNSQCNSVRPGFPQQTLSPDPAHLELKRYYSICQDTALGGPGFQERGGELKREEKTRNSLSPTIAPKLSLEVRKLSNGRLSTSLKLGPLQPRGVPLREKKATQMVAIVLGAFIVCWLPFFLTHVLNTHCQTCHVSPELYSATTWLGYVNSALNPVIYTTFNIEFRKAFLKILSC
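Cells plated overnight at 1500 cells/well, then exposed to library compounds with dopamine controls for 90 minutes at 37 degrees C. DiscoveRx reagent added for 30–60 minutes at room temperature; luminescence read, quantitative HTS format.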
MBNL1 CUG block: inhibitors of human MBNL1 binding to CUG repeat RNA; hit rate 0.036% among 280,000; Q9NR56; AID 2675; Potency, µM (doses to about 57.5 µM), for inactives: at the highest dose activity change, negative = inhibition, actives largely listed as inhibitors; TR-FRET MBNL1-His/biotin-(CUG)12 binding, 665/545 ratio; active means well fitted inhibition curve with a large enough effect in the signal ratio, with a control signal flat, not every such curve was filed as active; inconclusive means small, poorly fitted or top-dose-only effect, or effect the other way, or a change in a side signal; inactive means no such curve, though single readings can be large or run the other way; the % refers to the signal ratio; further: potency means the concentration at half of the fitted maximal effect; on the % scale 0 is the no-effect control and ±100 the full control effect
Target sequence (Q9NR56 whole entry, looked up): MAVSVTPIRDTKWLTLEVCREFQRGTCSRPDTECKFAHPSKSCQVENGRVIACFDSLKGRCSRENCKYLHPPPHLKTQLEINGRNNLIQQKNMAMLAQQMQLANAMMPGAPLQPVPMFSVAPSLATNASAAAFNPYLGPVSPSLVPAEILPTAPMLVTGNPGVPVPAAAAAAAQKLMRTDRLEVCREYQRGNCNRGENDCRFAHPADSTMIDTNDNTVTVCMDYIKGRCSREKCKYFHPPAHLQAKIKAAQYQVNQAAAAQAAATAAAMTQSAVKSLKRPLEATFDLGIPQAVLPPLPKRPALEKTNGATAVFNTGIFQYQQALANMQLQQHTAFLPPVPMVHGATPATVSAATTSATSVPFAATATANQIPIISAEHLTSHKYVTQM
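MBNL1-His + Biotin-(CUG)12, cpd titration 92 nM–58 uM; Tb anti-His Ab 0.055 ng/ul, SA-XL665 5 nM (final); 60 min RT; ratiometric 665/545 nm, Ex 340 nm; normalized to buffer and full-complex controls.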
PTHR1 agonist: PTHR1 (human) receptor agonism; HEK293 GP2 PTHR1 cells, GloSensor cAMP luminescence, 1 h; Potency, µM (series often up to 115 µM), without a hit: at the top dose activation, most hits filed as activators; hit rate 0.075% among 410,000; AID 743266; further: potency means the concentration at half of the fitted maximal effect; nearly all actives have a fitted effect of over 55% in size
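HEK-293-derived GP2 cells expressing PTHR1 and a GloSensor cAMP reporter, 3,000/well, plated overnight, given luciferin plus IBMX (each 0.5 mM as added) for 1 h at 37 °C, then compound for 1 h at 37 °C. Luminescence was read after 15 min at room temperature.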
CBFb-RUNX1 inh: blocks binding between human CBF-beta and RUNX1; Q01196+Q13951; AlphaScreen CBFb-His/RUNX1-biotin binding, biochemical; 230,000 tested, under 10 active; AID 1477; Potency, µM (top dose mostly 59.8 µM), inactives show at the highest dose activity, negative = inhibition, hits mostly inhibitors; further: % of control where 0% means no effect
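Read-out: AlphaScreen. Format: His-CBF-beta with biotinylated RUNX1 (30 nM each) preincubated 20 min, compound 15 min, Ni-chelate plus streptavidin beads 90 min; room temperature throughout.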
DRD3 agonist: D3 dopamine receptor (human) agonism; D3R DiscoveRx beta-arrestin cells, luminescence, 90 min; AID 652048; hit rate 0.58% among 410,000; max activation, %; in the data active means max activation above about 30%; further: 0% is about no effect
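Agonist mode: compounds and dopamine controls were applied to plated cells for 90 min at 37 degrees C after an overnight attachment at 1500 cells/well. Luminescent read-out followed 30 - 60 minutes at room temperature with DiscoveRx detection reagent.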
The depositor's hits bear a star; i = inactive; ? = inconclusive; nt = not tested or not shown; [ ] = another dose, or the depositor's remark. Shown are actives, neighbours in structure and some others; about 2.8% of the full set was active somewhere. Unless noted, the call rests on the fitted dose curve; in most records, active means well fitted curve in the direction sought with a large enough effect; inconclusive means small, poorly fitted or top-dose-only effect, or another doubt; inactive means no such curve, though single readings can be large; an effect the other way counts as inactive or inconclusive.

SMILES | a7 integrin act | DRD3 antagonist | MBNL1 CUG block | PTHR1 agonist | CBFb-RUNX1 inh | DRD3 agonist
CN(Cc1c(O)ccc2c1oc(=O)c1ccccc12)C1CCCCC1 | -17% | -57* | 20% | -31% | 3% | -58
CC1(C(=O)NS(=O)(=O)c2ccccc2)CCN1C(=O)CC1CCCCC1 (stereo not drawn) | nt | 0 | nt | -1% | nt | -7
CC[C@]12c3[nH]c4ccccc4c3CCN1C(=O)C(CC(=O)NCCCN(C)C)C[C@@H]2C(=O)N1CCN(C(=O)C2CC2)CC1 (stereo partly drawn) | 16% | -59* | nt | 9% | nt | -8
COc1cc(Cl)c(C)cc1NC(=O)CNC(C)c1ccccc1OC (stereo not drawn) | -10% | -12 | -2% | -5% | 2% | -17
O=C1CCCN1c1ccc(S(=O)(=O)NCc2ccc(F)cc2)cc1 | 3% | 11 | 0% | -17% | nt | -1
CCCCn1c(SCC(=O)Nc2ccc(OCC)cc2)nc2ccsc2c1=O | nt | nt | nt | i | nt | -6
CCCCNC(=O)C1CC(c2ccc(C(F)(F)F)cc2)=NO1 (stereo not drawn) | 6% | 9 | -15% | -7% | 10% | 20
CCOC(=O)/C=C(\C)Sc1cc(O)c2ccccc2c1O | -76% | -55* | ? | -45% | -27% | -16
C1COCCNCCOCCOCCN1 | 1% | -92* | -6% | i | -5% | 1
O=C(Nc1cc2c(cc1C(=O)c1ccccc1Br)OCCO2)c1cccc(Cl)c1 | nt | nt | nt | i | nt | -8
CCOC(=O)N1C/C(=C\c2ccccc2)C(=O)/C(=C/c2ccccc2)C1 | 10% | -52* | -6% | -5% | -4% | -3
Cc1cc(F)ccc1-c1cc(C(=O)Nc2ccccc2)[nH]n1 | nt | -85* | nt | -48% | nt | -12
Cc1ccc2[nH]c3c(=O)n(CC(=O)N4CCN(C)CC4)ncc3c2c1 | 1% | 19 | 1% | i | nt | 0
CCNC(=O)C1(C)CCN(C(=O)c2ccc3c(c2)CCO3)C1 (stereo not drawn) | nt | -51* | nt | i | nt | 1
CCN(CC)c1ccc(N=Nc2ncn[nH]2)cc1 | -18% | ? | ? | i | ? | -12
COc1ccc(CC(=O)NCC2COc3ccccc3O2)cc1 (stereo not drawn) | 15% | 0 | -2% | i | 2% | 2
OC1(c2ccc(Br)cc2)CCN(Cc2cccc(Br)c2)CC1 | -31% | -106* | -1% | -2% | nt | -17
COc1ccc(-n2cc(C(=O)O)c(=O)cc2C)cc1 | 0% | 6 | nt | i | -6% | 6
COCCn1c(SCc2cnc(-c3ccccc3)s2)nnc1-c1ccncc1 | 11% | 6 | -1% | 0%[57.5 µM] | 0% | -5
O=[N+]([O-])c1cc(Cl)cc(/C=N/NC(=S)Nc2ccc(S(=O)(=O)N3CCOCC3)cc2)c1O | 7% | -54* | 11% | -89% | nt | -19
O=C1NC(c2ccccc2)C(C(=O)c2cccs2)=C1O (stereo not drawn) | 28% | -58* | 4% | -12% | 6% | -10
C[C@H](CO)N1C[C@H](C)[C@@H](CN(C)S(=O)(=O)c2ccccc2)Oc2c(NS(=O)(=O)c3ccccc3)cccc2C1=O | 26% | -11 | nt | 2% | nt | -25
CC(=O)Oc1ccc(C(=O)Nc2ccccc2C(=O)N2CCCCC2)cc1 | 0% | -57* | -7% | i | 18% | -11
COc1cc(C(=O)OCCCN2CCCN(CCCOC(=O)c3cc(OC)c(OC)c(OC)c3)CC2)cc(OC)c1OC | nt | -92* | nt | -12% | 18% | -86
CC(C)Cn1c(/C=N/Nc2nc3ccccc3[nH]2)nc2ccccc21 | 4% | -71* | nt | i | nt | -1
SMILES | a7 integrin act | DRD3 antagonist | MBNL1 CUG block | PTHR1 agonist | CBFb-RUNX1 inh | DRD3 agonist
COc1c(F)c(F)c(C(=O)Nc2ccc3oc(-c4ccncc4)nc3c2)c(F)c1F | 14% | 15 | 100% | i | 7% | 7
COc1ccc(C(=O)n2nc(-c3ccco3)nc2NCc2cccs2)cc1OC | nt | nt | nt | -76% | nt | 6
O=C(c1ccccc1)c1cc(Cl)ccc1N1C(=O)C=CC1=O | -64% | -92* | 2% | -27% | -10% | -28
OC(COCc1cccs1)CN1CCN(c2cccc(C(F)(F)F)c2)CC1 (stereo not drawn) | -25% | -55* | -8% | -26% | 0% | -5
O=C(NCC(c1ccco1)N1CCN(c2ccccc2F)CC1)C(=O)NC1CCCCC1 (stereo not drawn) | 8% | 4 | nt | -38% | nt | 54*
COc1ccc(N(C(=O)c2ccco2)C(C(=O)NC2CCCCC2)c2cccs2)cc1OC (stereo not drawn) | -20% | -19 | 9% | 16%[57.5 µM] | 10% | 7
CC(C)NC(=O)C1(C)CN(S(C)(=O)=O)CC(=O)N1Cc1ccco1 (stereo not drawn) | nt | 17 | nt | i | nt | 7
C=CCc1ccc(OCCCOc2ccc(C)cc2OC)c(OC)c1 | -14% | 15 | 4% | i | 3% | 3
O=C(NC1CC(=O)N(c2ccc(Cl)cc2)C1)C1CC1 (stereo not drawn) | 14% | 10 | nt | i | nt | 5
CCOc1cc(C(=O)OCc2cc(=O)n3c(C)csc3n2)cc(OCC)c1OCC | nt | nt | nt | -2% | nt | 1
Cc1cccnc1Nc1nc(-c2ccccn2)cs1 | -60% | -86* | 5% | -10%[57.5 µM] | ? | -39
CC(=O)c1ccc(NC(=O)Cn2cc(S(=O)(=O)Cc3ccccc3Cl)c3ccccc32)cc1 | nt | nt | nt | 0% | nt | -14
O=C(Nc1ccc(CN2CCCCC2)cc1)Nc1ccc(Br)cc1Cl | 35% | -79* | -9% | i | 0% | -29
CC(=O)NC(c1ccccc1)c1c(O)ccc2ccccc12 (stereo not drawn) | -7% | -7 | -8% | -8% | 8% | 34*
CC(=O)N(Cc1ccc(F)cc1)c1cccc(C)c1C | 26% | 24 | -1% | i | -5% | 1
N#Cc1nc(-c2cccs2)oc1NCCN1CCOCC1 | 11% | -9 | 16% | -15% | -4% | -1
Oc1c(CN2CCN(c3ccccn3)CC2)cc(Cl)c2cccnc12 | -41% | -128* | 16% | i | ? | -49
CCOC(=O)c1ccc(Nc2cc(C)nc(-c3ccccc3O)n2)cc1 | 7% | 49 | ? | -7%[57.5 µM] | 13% | 68*
